Measured values from PubChem BioAssay (NCI).
About 83,000 compounds went through this panel and 20% of them were active in at least one assay; those are over-represented in the sample as a whole.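 The endpoint reported here, percent growth, reads 100 for growth as untreated, 0 for no net growth and -100 for all cells dead.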 The source made the active and inactive calls. How the source made its calls: active means growth percent below 10; inactive means the rest.

What was measured:
Experiment in all cases: NCI-60 one-dose screen, 48 h (100 = growth as untreated, 0 = no growth, -100 = all killed)
[1] = test system: NCI-H23 lung; conditions: 10 µM unless noted
[2] = test system: NCI-H226 lung; conditions: 10 µM unless noted
[3] = test system: NCI-H322M lung; conditions: 10 µM unless noted
[4] = test system: NCI-H460 lung; conditions: 10 µM unless noted
[5] = test system: HOP-92 NSCLC; conditions: 10 µM
[6] = test system: NCI-H522 lung; conditions: 10 µM unless noted
[7] = test system: A549/ATCC NSCLC; conditions: 10 µM unless noted
[8] = test system: 786-0 renal; conditions: 10 µM unless noted
[9] = test system: COLO 205 colon; conditions: 10 µM unless noted
[10] = test system: DU-145 prostate; conditions: 10 µM unless noted
[11] = test system: K-562 leukemia; conditions: 10 µM unless noted
[12] = test system: MALME-3M melanoma; conditions: 10 µM unless noted
[13] = test system: MDA-MB-231 breast; conditions: 10 µM unless noted
[14] = test system: SF-268 CNS; conditions: 10 µM unless noted
[15] = test system: SF-295 CNS; conditions: 10 µM unless noted
[16] = test system: SF-539 CNS; conditions: 10 µM unless noted
[17] = test system: UACC-257 melanoma; conditions: 10 µM unless noted
[18] = test system: HOP-62 NSCLC; conditions: 10 µM unless noted
[19] = test system: RXF 393 renal; conditions: 10 µM unless noted
[20] = test system: M14 melanoma; conditions: 10 µM unless noted

Measured: growth

COc1ccc(/C=C(/C)c2ccc3ccc(OC)cc3[o+]2)c(O)c1
inactive: [1] 53.2% | [2] 70.9% | [3] 94.7% | [4] 81.5% | [5] 66.7% | [6] 53.1% | [7] 102% | [8] 88.9% | [9] 115% | [10] 86.1% | [11] 31.9% | [12] 85.2% | [13] 72.7% | [14] 88.1% | [15] 94.2% | [16] 96.1% | [17] 89.7%

CS(=O)(=O)Nc1cc(-c2ccc3ncc(C#N)c(Nc4cccc(Cl)c4F)c3c2)cnc1Cl
active: [1] 8.28% | [3] -10.2% | [4] 6.34% | [5] -25% | [6] 1.54% | [7] 4.61% | [8] 4.98% | [9] -74.5% | [12] -32.5% | [13] -8.64% | [14] -10.1% | [15] -10.9% | [16] -24.4% | [17] 2.63%
inactive: [2] 10.4% | [10] 11.9% | [11] 21.8%

O=C1C(c2ccccc2)=C(N2CCc3ccccc32)OC1(Cl)Cl
inactive: [1] 60.1% | [2] 89.2% | [3] 86.3% | [18] 98.1% | [4] 88.2% | [6] 75.3% | [8] 60.1% | [10] 69.4% | [13] 82% | [19] 33.3% | [14] 83.1% | [15] 83.6% | [16] 75.8% | [17] 91.4% | [20] 62.2%
active: [9] -8.41% | [11] 8.28% | [12] -27.3%

CNc1ncc2cc(-c3ccc(-c4ncccc4F)cc3Cl)c(=O)n(CC3OCC(N)CO3)c2n1 (stereo not given)
inactive: [1] 78.4% | [2] 64.3% | [3] 79.5% | [18] 47.1% | [4] 102% | [6] 75.7% | [8] 56.9% | [9] 46.4% | [10] 63.3% | [11] 78.8% | [13] 10.8% | [14] 24.8% | [15] 74.3% | [16] 67.4% | [17] 93% | [20] 87.9%
active: [19] -9.68%

COc1ccc2c(c1)c(CC(=O)[Se]CCC#N)c(C)n2C(=O)c1ccc(Cl)cc1
inactive: [9] 88.4% | [11] 21.2%
active: [1] 3.36% | [2] -53.6% | [3] -3.57% | [4] 1.16% | [5] -67.8% | [6] -8.61% | [8] -45.3% | [10] 6.8% | [12] -68.3% | [13] -13.8% | [14] -30.7% | [15] -82.9% | [16] -63.9% | [17] 6.66%

N#Cc1c(-c2cccs2)cc(-c2cnccn2)nc1SCC(=O)Nc1ccc(Br)cc1
inactive: [1] 74.8% | [2] 81.5% | [3] 88.5% | [4] 70.6% | [5] 98.6% | [7] 72.3% | [8] 80.9% | [9] 96.4% | [10] 70% | [11] 67.4% | [12] 118% | [13] 72.2% | [19] 19.3% | [14] 82.3% | [15] 90.2% | [16] 93.3% | [17] 106% | [20] 91.7%

CNC(=O)c1cc(-c2ccc(NS(=O)(=O)c3ccc(C)cc3)cc2)nc2cccnc12
inactive: [1] 103% | [2] 88.7% | [3] 110% | [4] 107% | [5] 103% | [7] 104% | [8] 110% | [9] 116% | [10] 113% | [11] 101% | [12] 101% | [13] 95% | [19] 133% | [14] 107% | [15] 108% | [16] 102% | [17] 105%

O=C(Nc1nc2ccc([N+](=O)[O-])cc2s1)Nc1ccccc1Cl
active: [1] 9.48%
inactive: [2] 30.7% | [3] 52.2% | [18] 28.2% | [4] 20.1% | [7] 30.2% | [8] 48.5% | [9] 39.8% | [10] 40.2% | [11] 20.6% | [12] 12.1% | [13] 47.5% | [19] 49.2% | [14] 41.7% | [15] 48.5% | [16] 54.7% | [17] 23.2% | [20] 45.1%

CCn1c(SCC(=O)Nc2cccc(C(=O)/C=C/c3cc(OC)c(OC)c(OC)c3)c2)nc2ccccc2c1=O
active: [1] -17.1% | [4] 2.34%
inactive: [2] 11.5% | [3] 54.4% | [5] 34.6% | [6] 38% | [7] 41.1% | [8] 30.2% | [9] 102% | [10] 13.9% | [11] 13.4% | [12] 61.8% | [13] 23.4% | [14] 37.7% | [15] 75% | [16] 24% | [17] 67.7%
